Experimental data from PubChem BioAssay (NCI).
Compounds without any hit were thinned out: in the full panel of roughly 83,000, 20% have a hit.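 Cells were grown in 96-well plates and exposed to the test compound at a single concentration for 48 hours; results are reported as percent growth, with values below 10 considered active.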 Active and inactive are the calls of the source.

Tested on: TK-10 renal
Experiment: NCI-60 one-dose screen, 48 h (100 = growth as untreated, 0 = no growth, -100 = all killed)
Conditions: 10 µM unless noted

| Structure (SMILES) | growth |
| --- | --- |
| CCCCCN1C=C/C(=C\C(=O)N(C)c2ccc(Oc3ccccc3)cc2)c2ccccc21 | 92.1% (inactive) |
| O=C1Nc2cc(-c3ccc(NC(=O)C4CC4)cc3)ccc2/C1=C/c1ccc[nH]1 | 115% (inactive) |
| COc1cc2nc(-c3ccc(Cl)cc3)cc(OCCCN3CCCC3)c2cc1OC | 101% (inactive) |
| CCCOC(=O)N[C@H]1CCc2c(Cl)c(OC)c(OC)c(OC)c2-c2ccc(SC)c(=O)cc21 | 49.3% (inactive) |
| CCCCCCOc1ccc(/C=N/Nc2cc(C)nc3ccc(Cl)cc23)cc1 | -51.4% (active) |
| Nc1c(C(=O)Nc2cccc3cnccc23)sc2nc3c(cc12)CN(Cc1ccccc1)CC3 | 140% (inactive) |
| CCCCOc1ccc(/C(C)=N/Nc2cc(C)nc3ccc(Br)cc23)cc1 | 112% (inactive) |
| Cc1cnc(C(=O)Nc2nc3ccc(S(=O)(=O)Nc4ccc(C(C)(C)C)cc4)cc3[nH]2)cn1 | 43.4% (inactive) |
| CCN1CCN(CCNc2nccc(-c3c(-c4cccc(OC)c4)nc4occn34)n2)S1(=O)=O | 128% (inactive) |
| CCCCOc1ccc(/C=N/Nc2cc(C)nc3ccc(Br)cc23)cc1 | 76.2% (inactive) |
| O=c1[nH]nc(-c2ccccc2)c2sc3ncc(-c4ccc(Br)cc4)n3c12 | 109% (inactive) |
| O=C(Nc1ccc(NC(=O)c2cc(=O)[nH]c3ccccc23)cc1)Nc1cccc(Cl)c1 | 90.2% (inactive) |
| N#Cc1cc(-c2nc3ccccc3s2)c(=O)n(NS(=O)(=O)c2ccccc2)c1N | 137% (inactive) |
| Oc1ccc(C(c2ccc(O)cc2)c2ccc(Br)cn2)cc1 | 4.53% (active) |
| CCOC(=O)[C@@H]1CCCN(S(=O)(=O)c2ccc(S(=O)(=O)N(CC)CC)c(F)c2)C1 | 81.4% (inactive) |
| N#Cc1cccc(-c2ccc3c(c2)NC(=O)/C3=C\c2ccc[nH]2)c1 | 32.3% (inactive) |
| O=[N+]([O-])c1cc(Br)c2cccc3c2c1CC3 | 110% (inactive) |
| NS(=O)(=O)c1ccc(Cn2c(SCC(=O)N/N=C/c3ccccc3O)nc3ccccc3c2=O)cc1 | 53.8% (inactive) |
| CCNC(=O)Oc1ccc(/C(=C(\C)c2ccccc2)c2ccc(OCCN(CC)CC)cc2)cc1 | 95.6% (inactive) |

| Structure (SMILES) | growth |
| --- | --- |
| COc1ccc(C(=O)/C=C/c2cc3ccccc3n3nnnc23)cc1 | 104% (inactive) |
| O=C(N/N=C/c1ccc(Oc2ccccc2)cc1)c1cnn2c1NC(c1ccccc1)C2 (stereo unspecified) | 66.8% (inactive) |
| NC1=NN=C(N)C1=Cc1cc2ccccc2n2nnnc12 | 114% (inactive) |
| CCSCC1CC(O)(c2ccccc2)CC(c2ccc(F)cc2)O1 (stereo unspecified) | 21.9% (inactive) |
| Cc1cccc(NC(=O)Nc2ccc(-n3cnc4cc(-c5ccc(O)cc5)ccc43)cc2)c1 | 21.8% (inactive) |
| COc1ccc(/C=C(\C#N)n2nc3cccc(F)c3n2)cc1 | 100% (inactive) |
| Nc1n[nH]c2cccc(C#Cc3cccc(C(=O)Nc4cccc(C(F)(F)F)c4)c3)c12 | 97.5% (inactive) |
| O=C(Nc1ccccc1C(=O)N/N=C(\c1ccccc1)c1ccccn1)c1ccc(F)cc1 | 49.1% (inactive) |
| C=C1C(=O)O[C@H]2[C@H]1CC/C(C(=O)NCCCCCNC(=O)/C1=C/CC[C@@]3(C)O[C@H]3[C@H]3OC(=O)C(=C)[C@@H]3CC1)=C\CC[C@@]1(C)O[C@@H]21 | 96.5% (inactive) |
| N#Cc1c(NCc2ccccc2I)sc2c1CCCCC2 | 109% (inactive) |
| C=C1C(=O)O[C@H]2[C@H]1CC/C(COC(=O)NCC(C)c1ccc(CC(C)C)cc1)=C\CC[C@@]1(C)O[C@@H]21 (stereo partly specified) | -36.1% (active) |
| Cc1cc(C(=O)/C=C/c2ccc[nH]2)ccc1-n1ccc(C(F)(F)F)n1 | 95.6% (inactive) |
| C=C1C(=O)O[C@H]2[C@H]1CC/C(CNC(=O)/C=C/c1cccc(OC)c1)=C\CC[C@@]1(C)O[C@@H]21 | -37.7% (active) |
| COc1cc(/C=N/NC(=O)c2cnn3c2NC(c2ccccc2)C3)ccc1Oc1ccccc1 (stereo unspecified) | 46.8% (inactive) |
| COc1cc(C2=C(c3cn(C)c4ccccc34)COC2=O)cc(OC)c1OC | 44.2% (inactive) |
| COc1cc(/C=C\C(=O)O)ccc1OCc1ccccc1 | 101% (inactive) |
| COc1cc2c(=O)n(CCN)c3c4cc5c(cc4ccc3c2cc1OC)OCO5 | 42.7% (inactive) |
| CCCCCN1C=C/C(=C\C(=O)N(C)c2ccc(OC(F)(F)F)cc2)c2ccccc21 | 105% (inactive) |
| CN(C)CC(O)c1ccc(/C=C/c2ccc(Cl)cc2)cc1 (stereo unspecified) | -91.5% (active) |

Tested on: ACHN renal
Experiment: as above
Conditions: 10 µM unless noted

| Structure (SMILES) | growth |
| --- | --- |
| CCCCCN1C=C/C(=C\C(=O)N(C)c2ccc(Oc3ccccc3)cc2)c2ccccc21 | 102% (inactive) |
| O=C1Nc2cc(-c3ccc(NC(=O)C4CC4)cc3)ccc2/C1=C/c1ccc[nH]1 | 106% (inactive) |
| COc1cc2nc(-c3ccc(Cl)cc3)cc(OCCCN3CCCC3)c2cc1OC | 35.5% (inactive) |
| CCCOC(=O)N[C@H]1CCc2c(Cl)c(OC)c(OC)c(OC)c2-c2ccc(SC)c(=O)cc21 | 30.7% (inactive) |
| CCCCCCOc1ccc(/C=N/Nc2cc(C)nc3ccc(Cl)cc23)cc1 | -92% (active) |
| Nc1c(C(=O)Nc2cccc3cnccc23)sc2nc3c(cc12)CN(Cc1ccccc1)CC3 | 99.9% (inactive) |
| CCCCOc1ccc(/C(C)=N/Nc2cc(C)nc3ccc(Br)cc23)cc1 | 103% (inactive) |
| Cc1cnc(C(=O)Nc2nc3ccc(S(=O)(=O)Nc4ccc(C(C)(C)C)cc4)cc3[nH]2)cn1 | 49.6% (inactive) |
| CCN1CCN(CCNc2nccc(-c3c(-c4cccc(OC)c4)nc4occn34)n2)S1(=O)=O | 84.9% (inactive) |
| CCCCOc1ccc(/C=N/Nc2cc(C)nc3ccc(Br)cc23)cc1 | 19.9% (inactive) |
| O=c1[nH]nc(-c2ccccc2)c2sc3ncc(-c4ccc(Br)cc4)n3c12 | 75.7% (inactive) |
| O=C(Nc1ccc(NC(=O)c2cc(=O)[nH]c3ccccc23)cc1)Nc1cccc(Cl)c1 | 97.6% (inactive) |
| N#Cc1cc(-c2nc3ccccc3s2)c(=O)n(NS(=O)(=O)c2ccccc2)c1N | 99.5% (inactive) |
| Oc1ccc(C(c2ccc(O)cc2)c2ccc(Br)cn2)cc1 | 21% (inactive) |
| CCOC(=O)[C@@H]1CCCN(S(=O)(=O)c2ccc(S(=O)(=O)N(CC)CC)c(F)c2)C1 | 75% (inactive) |
| N#Cc1cccc(-c2ccc3c(c2)NC(=O)/C3=C\c2ccc[nH]2)c1 | 57.8% (inactive) |
| O=[N+]([O-])c1cc(Br)c2cccc3c2c1CC3 | 110% (inactive) |
| NS(=O)(=O)c1ccc(Cn2c(SCC(=O)N/N=C/c3ccccc3O)nc3ccccc3c2=O)cc1 | 72.3% (inactive) |
| CCNC(=O)Oc1ccc(/C(=C(\C)c2ccccc2)c2ccc(OCCN(CC)CC)cc2)cc1 | 102% (inactive) |

| Structure (SMILES) | growth |
| --- | --- |
| COc1ccc(C(=O)/C=C/c2cc3ccccc3n3nnnc23)cc1 | 106% (inactive) |
| O=C(N/N=C/c1ccc(Oc2ccccc2)cc1)c1cnn2c1NC(c1ccccc1)C2 (stereo unspecified) | 35.2% (inactive) |
| NC1=NN=C(N)C1=Cc1cc2ccccc2n2nnnc12 | 102% (inactive) |
| CCSCC1CC(O)(c2ccccc2)CC(c2ccc(F)cc2)O1 (stereo unspecified) | 3.1% (active) |
| Cc1cccc(NC(=O)Nc2ccc(-n3cnc4cc(-c5ccc(O)cc5)ccc43)cc2)c1 | 16.1% (inactive) |
| COc1ccc(/C=C(\C#N)n2nc3cccc(F)c3n2)cc1 | 99.7% (inactive) |
| Nc1n[nH]c2cccc(C#Cc3cccc(C(=O)Nc4cccc(C(F)(F)F)c4)c3)c12 | 54.7% (inactive) |
| O=C(Nc1ccccc1C(=O)N/N=C(\c1ccccc1)c1ccccn1)c1ccc(F)cc1 | 14.1% (inactive) |
| C=C1C(=O)O[C@H]2[C@H]1CC/C(C(=O)NCCCCCNC(=O)/C1=C/CC[C@@]3(C)O[C@H]3[C@H]3OC(=O)C(=C)[C@@H]3CC1)=C\CC[C@@]1(C)O[C@@H]21 | 102% (inactive) |
| N#Cc1c(NCc2ccccc2I)sc2c1CCCCC2 | 97.7% (inactive) |
| C=C1C(=O)O[C@H]2[C@H]1CC/C(COC(=O)NCC(C)c1ccc(CC(C)C)cc1)=C\CC[C@@]1(C)O[C@@H]21 (stereo partly specified) | -100% (active) |
| Cc1cc(C(=O)/C=C/c2ccc[nH]2)ccc1-n1ccc(C(F)(F)F)n1 | 98.9% (inactive) |
| C=C1C(=O)O[C@H]2[C@H]1CC/C(CNC(=O)/C=C/c1cccc(OC)c1)=C\CC[C@@]1(C)O[C@@H]21 | -79.7% (active) |
| COc1cc(/C=N/NC(=O)c2cnn3c2NC(c2ccccc2)C3)ccc1Oc1ccccc1 (stereo unspecified) | 27.6% (inactive) |
| COc1cc(C2=C(c3cn(C)c4ccccc34)COC2=O)cc(OC)c1OC | 28% (inactive) |
| COc1cc(/C=C\C(=O)O)ccc1OCc1ccccc1 | 102% (inactive) |
| COc1cc2c(=O)n(CCN)c3c4cc5c(cc4ccc3c2cc1OC)OCO5 | -10.5% (active) |
| CCCCCN1C=C/C(=C\C(=O)N(C)c2ccc(OC(F)(F)F)cc2)c2ccccc21 | 108% (inactive) |
| CN(C)CC(O)c1ccc(/C=C/c2ccc(Cl)cc2)cc1 (stereo unspecified) | -50.1% (active) |
